From PubChem BioAssay AID1159580 (chemical genetic matrix, 2015)
Screen size: about 5,500 compounds; about 2,000 (36%) were called active. About 18% were inconclusive and are not listed. Cut-off read from the data, not from the text of the source: active = normalized growth mostly below about 0.91 (no sharp cut-off); inconclusive = no clear call, values can overlap the other calls; inactive = mostly above about 0.92. The list shows a part of the results.

Experiment: chemical genetic growth profiling, strain panel (AID 1159580);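 note: tested at 20 µM; growth read once vehicle control cultures reached saturation at 30 °C; 1 = growth at the plate median or of vehicle wells; lower values mean less growth of the strain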
Conditions: S. cerevisiae deletion strains, growth OD

Measured: normalized growth

COc1ccc(-c2cc(=O)c3c(OC)c(OC)c(OC)c(OC)c3o2)cc1
inactive: locus YAL021C, strain ccr4, hits give low values 0.996 | locus YAL030W, strain snc1, hits give low values 0.959 | locus YBR009C, strain hhf1, hits give low values 0.91 | locus YBR171W, strain sec66, hits give low values 0.961 | locus YBR279W, strain paf1, hits give low values 0.942 | locus YCL069W, strain vba3, hits give low values 0.934 | locus YCR088W, strain abp1, hits give low values 0.937 | locus YDL005C, strain med2, hits give low values 0.985 | locus YDL040C, strain nat1, hits give low values 0.975 | locus YDR001C, strain nth1, hits give low values 0.959 | locus YDR069C, strain doa4, hits give low values 0.981 | locus YDR159W, strain sac3, hits give low values 0.931 | locus YDR195W, strain ref2 1.05 | locus YDR297W, strain sur2, hits give low values 0.954 | locus YDR334W, strain swr1, hits give low values 0.938 | locus YEL003W, strain gim4, hits give low values 0.964 | locus YEL037C, strain rad23, hits give low values 0.99 | locus YER111C, strain swi4, hits give low values 0.978 | locus YFR010W, strain ubp6, hits give low values 0.967 | locus YGL167C, strain pmr1, hits give low values 0.972 | locus YGL173C, strain kem1, hits give low values 0.913 | locus YHR013C, strain ard1, hits give low values 0.887 | locus YHR027C, strain rpn1, hits give low values 0.974 | locus YHR030C, strain SLT2, hits give low values 1.02 | locus YHR079C, strain IRE1, hits give low values 1.02 | locus YJL092W, strain hpr5, hits give low values 0.946 | locus YJL095W, strain BCK1, hits give low values 0.984 | locus YJL115W, strain asf1, hits give low values 0.977 | locus YJL154C, strain vps35, hits give low values 0.996 | locus YJL164C, strain tpk1, hits give low values 0.933 | locus YJR066W, strain TOR1, hits give low values 0.964 | locus YKR026C, strain gcn3, hits give low values 0.974 | locus YKR091W, strain srl3, hits give low values 0.986 | locus YLL001W, strain dnm1, hits give low values 0.922 | locus YLL026W, hits give low values 0.968 | locus YLL041C, strain sdh2, hits give low values 0.973 | locus YLR113W, strain HOG1, hits give low values 0.96 | locus YLR258W, strain gsy2, hits give low values 0.944 | locus YLR357W, strain rsc2, hits give low values 0.924 | locus YLR384C, strain iki3, hits give low values 0.978 | locus YML120C, strain ndi1, hits give low values 0.948 | locus YMR125W, strain sto1, hits give low values 0.899 | locus YMR129W, hits give low values 0.978 | locus YMR231W, strain pep5, hits give low values 1.01 | locus YNL183C, strain NPR1, hits give low values 0.937 | locus YNL209W, strain ssb2, hits give low values 0.994 | locus YNL248C, strain rpa49, hits give low values 0.997 | locus YNL322C, strain KRE1 (second series), hits give low values 0.943 | locus YNR049C, strain mso1, hits give low values 0.985 | locus YOR001W, strain rrp6, hits give low values 0.962 | locus YOR070C, strain gyp1, hits give low values 0.961 | locus YOR080W, strain dia2, hits give low values 0.992 | locus YOR231W, strain MKK1, hits give low values 1.02 | locus YOR265W, strain rbl2, hits give low values 0.94 | locus YOR290C, strain snf2, hits give low values 0.886 | locus YPL106C, strain sse1, hits give low values 0.927 | locus YPL240C, strain hsp82, hits give low values 0.966 | locus YPL256C, strain CLN2, hits give low values 1.04
active: locus YAL026C, strain drs2, hits give low values 0.846 | locus YBL061C, strain skt5, hits give low values 0.792 | locus YBR023C, strain chs3, hits give low values 0.848 | locus YBR231C, strain swc5, hits give low values 0.795 | locus YCL011C, strain gbp2, hits give low values 0.907 | locus YCL016C, strain dcc1, hits give low values 0.911 | locus YCL061C, strain MRC1, hits give low values 0.918 | locus YDR137W, strain rgp1, hits give low values 0.705 | locus YDR335W, strain msn5, hits give low values 0.915 | locus YDR392W, strain spt3, hits give low values 0.248 | locus YEL061C, strain CIN8 (second series), hits give low values 0.874 | locus YER015W, strain faa2, hits give low values 0.912 | locus YER016W, strain bim1, hits give low values 0.898 | locus YER155C, strain BEM2 (second series), hits give low values 0.51 | locus YGL227W, strain vid30, hits give low values 0.87 | locus YGL240W, strain doc1, hits give low values 0.84 | locus YGL253W, strain hxk2, hits give low values 0.792 | locus YHR142W, strain chs7, hits give low values 0.54 | locus YJL095W, strain BCK1 (second series), hits give low values 0.899 | locus YJL129C, strain trk1, hits give low values 0.774 | locus YJL166W, strain qcr8, hits give low values 0.801 | locus YJL187C, strain SWE1, hits give low values 0.922 | locus YKL160W, strain elf1, hits give low values 0.887 | locus YLR027C, strain aat2, hits give low values 0.892 | locus YLR221C, strain rsa3, hits give low values 0.889 | locus YLR262C, strain YPT6 (second series), hits give low values 0.692 | locus YLR320W, strain mms22, hits give low values 0.635 | locus YLR342W, strain FKS1, hits give low values 0.904 | locus YLR370C, strain arc18, hits give low values 0.862 | locus YMR058W, strain fet3, hits give low values 0.845 | locus YMR205C, strain PFK2, hits give low values 0.78 | locus YNL071W, strain lat1, hits give low values 0.473 | locus YOR083W, strain WHI5, hits give low values 0.879 | locus YOR106W, strain vam3, hits give low values 0.837 | locus YOR270C, strain vph1, hits give low values 0.644 | locus YPL051W, strain arl3, hits give low values 0.882 | locus YPL078C, strain atp4, hits give low values 0.791
